# Assay outcomes: PubChem BioAssay, National Center for Advancing Translational Sciences (NCATS)
# RORg inh – qHTS for inhibitors of ROR gamma transcriptional activity; Drosophila S2 Gal4-RORgamma UAS-luciferase reporter, 20 h; Nuclear receptor ROR-gamma (Mus musculus), P51450; actives 5.4% (n = 310,000); Potency, µM (series often up to 53.6 µM), for the others: at the highest dose activity change, negative = inhibition, most hits filed as inhibitors; further: potency means the concentration at half of the fitted maximal effect; on the % scale 0 is the no-effect control and ±100 the full control effect; nearly all actives have a fitted effect of over 60% in size
# Target sequence (P51450 whole entry, looked up, the tested form may be a part): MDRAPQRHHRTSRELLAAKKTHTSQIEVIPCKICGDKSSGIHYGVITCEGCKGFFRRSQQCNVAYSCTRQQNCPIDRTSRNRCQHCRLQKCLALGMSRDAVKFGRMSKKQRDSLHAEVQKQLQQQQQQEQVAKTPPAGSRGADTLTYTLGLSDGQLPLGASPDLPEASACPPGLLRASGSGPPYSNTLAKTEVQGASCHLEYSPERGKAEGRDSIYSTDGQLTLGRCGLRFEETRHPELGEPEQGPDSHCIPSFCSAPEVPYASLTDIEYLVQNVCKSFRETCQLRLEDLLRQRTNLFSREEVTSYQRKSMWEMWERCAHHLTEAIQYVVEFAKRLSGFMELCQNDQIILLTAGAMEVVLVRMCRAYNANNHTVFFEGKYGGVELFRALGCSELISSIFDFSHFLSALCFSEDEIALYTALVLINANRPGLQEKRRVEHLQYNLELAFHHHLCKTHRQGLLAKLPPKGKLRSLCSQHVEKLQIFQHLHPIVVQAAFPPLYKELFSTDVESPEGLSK
#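 Using a luciferase readout, inhibitors were identified by reduced reporter activity in Drosophila cells coexpressing a copper-inducible Gal4–ROR gamma fusion and UAS-driven Photinus luciferase, incubated 20 hr after 700 uM copper sulfate.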
# SW480 rerep – A quantitative high throughput screen for small molecules that induce DNA re-replication in SW480 colon adenocarcinoma cells | SW480 DNA re-replication, Hoechst DNA content imaging, 48 h | Potency, µM (series often up to 46.1 µM), for inactives: at the top dose re-replication activation, usual class: activators | actives 1.8% (n = 340,000) | AID 624297, 2012; further: potency means the concentration at half of the fitted maximal effect; % of control where 0% means no effect; nearly all actives have a fitted effect of over 55% in size
#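 SW480 cells exposed to compounds for 48 hr at 37 C, 5% CO2, then Hoechst-stained 40 min. Nuclear DNA content imaged by fluorescence scanning (405 nm excitation, 500-530 nm emission); re-replication scored as increased high-intensity nuclei.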
# MCF10A rereplic – A quantitative high throughput screen for small molecules that induce DNA re-replication in MCF 10a normal breast cells | MCF 10A DNA re-replication, Hoechst nuclear intensity, 48 h | Potency, µM (titrated, usually from 46.1 µM), without a hit: at the highest dose activity, positive = re-replication, hits mostly activators | actives 2.9% (n = 350,000) | AID 624296, 2012; further: potency means the concentration at half of the fitted maximal effect; % of control where 0% means no effect; nearly all actives have a fitted effect of over 50% in size
# Gal4-VP16 FLuc – VP16 counterscreen qHTS for inhibitors of ROR gamma transcriptional activity; AID 2546, 2010; actives 3.5% (n = 310,000); Potency, µM (titrated, usually from 53.6 µM), inactives show at the highest dose activity, negative = inhibition, usual class: inhibitors; Drosophila S2 Gal4-VP16 UAS-luciferase, luminescence, 20 h;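 further: Gal4-VP16 expression switched on by copper sulfate through the metallothionein promoter; potency means the concentration at half of the fitted maximal effect; on the % scale 0 is the no-effect control and ±100 the full control effect; nearly all actives have a fitted effect of over 50% in size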
# Giardia kill – Small Molecules that selectively kill Giardia lamblia: qHTS; Giardia lamblia trophozoite viability; activity change, % at 7.66 µM, hits read low; actives 0.15% (n = 340,000); in the data active means activity change below about -80%; inconclusive means between about -30% and that limit;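 further: parasites exposed to compound for two days anaerobically before the ATP read; on the % scale 0 is the no-effect control and ±100 the full control effect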
#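 ATP-content bioluminescence gauges trophozoite survival. Cells (100/well) receive compound and incubate anaerobically for 48 hrs at 37 deg C; detection reagent follows for 15-30 min at room temperature.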
# BCR signal inh – qHTS Assay to Find Inhibitors of Chronic Active B-Cell Receptor Signaling | ABC-DLBCL IkBa-CBG/CBR reporter, luminescence ratio, 4 h | actives 0.05% (n = 340,000) | Potency, µM (titrated, usually from 46.1 µM), for the others: at the highest dose activity change, negative = inhibition, hits mostly inhibitors | AID 493014, 2011; active means well fitted inhibition curve with a large enough effect in the signal ratio, with a control signal flat, not every such curve was filed as active; inconclusive means small, poorly fitted or top-dose-only effect, or effect the other way, or a change in a side signal; the % refers to the signal ratio;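 further: potency means the concentration at half of the fitted maximal effect; plate controls were basal doxycycline-induced cells for no effect and cells given 10 µM MG132 for full effect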
#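 Cell line TMD8 (human ABC DLBCL), stably expressing tet-inducible CBG68-IkBa fusion and CBR; IMDM/0.5% FBS; cpd up to 46 uM; dox induction, 4 h, 37C/5% CO2; dual luminescence; green/red ratio; MG132 control.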
# The depositor's hits bear a star; ? = inconclusive; · = no result shown; [ ] = remark or other dose. Sampled rows, rich in hits. Any-hit rate of the full collection: about 8.3%. Unless noted, the call rests on the fitted dose curve; in most records, active means well fitted curve in the direction sought with a large enough effect; inconclusive means small, poorly fitted or top-dose-only effect, or another doubt; inactive means no such curve, though single readings can be large; an effect the other way counts as inactive or inconclusive.
SMILES,RORg inh,SW480 rerep,MCF10A rereplic,Gal4-VP16 FLuc,Giardia kill,BCR signal inh
CC(=O)c1nn(-c2cccc(Br)c2)cc1C(=O)c1ccccc1,?,-7%,?,?,-10,0%
Fc1ccccc1NC(=S)N/N=C/c1ccccc1Br,3.2µM*,18µM*,?,4.5µM*,2,?
CC(/C=C/c1ccccc1)=N\NC(=O)c1ccc2c(c1)OCCO2,13µM*,18µM*,21%,?,6,-6%
CCOC(=O)c1c(C)c(/C=N/Nc2ccccc2)n(C)c1C,11%,30%,12µM*,4%,7,-23%
CC1=CC(C)(C)NC(=S)N1c1cccc(C)c1,4.5µM*,22%,?,11µM*,-4,-4%
COc1ccc(-c2c(-c3ccc(O)cc3O)n[nH]c2C)cc1OC,-29%,?,?,1%,6,0%
CCOC(=O)C1(CC2CC2)CCN(Cc2ccc(O)c(Cl)c2)CC1,28%,·,·,-1%,·,-2%
O=C(Nc1cc2c3c(c1)CC(=O)N3CCC2)C1CC1,·,-18%,-22%,·,4,?
Cc1ccc(OCCCN2C(=O)C(=O)c3cccc(C)c32)cc1,7.9µM*,-1%[9.22 µM],?,13µM*,-5,9%
COc1cccc(NC(=S)NNC(=O)Cn2nc(C(F)F)cc2C(F)F)c1,1.1µM*,?,15%,?,52,3%
Oc1c(C(c2ccccc2)N2CCC3(CC2)OCCO3)sc2nc(-c3ccco3)nn12 (centres undefined),·,·,·,·,·,0%
O=C(N/N=C/c1ccc(F)cc1)c1cc(-c2ccccn2)nc2ccccc12,·,-1%,?,·,11,0%
O=C(c1cc([N+](=O)[O-])ccc1Cl)N1c2ccccc2Sc2ccccc21,6%,?,18µM*,6%,18,3%
CCn1c(SCC(=O)NC2CCCCC2)nnc1-c1cccs1,-3%,1%,-1%,-3%,-17,8%
C=CC[C@@H](CC(=O)N[C@H](CO)Cc1ccccc1)C(=O)NC[C@@H](OC(=O)[C@@H](CC=C)Cc1ccc(F)cc1)c1ccccc1,·,-5%,-3%,·,3,-1%
CC(C)(C)C(=O)Nc1ccc(N2CCCC2)cc1,1%,-8%,-4%,5%,7,6%
O=C(CSc1nnc(C2CC2)n1CC1CCCO1)Nc1cccc(Cl)c1 (centres undefined),0%,-15%,0%,7%,-17,?
c1ccc(-c2cc(-c3ccncc3)nc3ccc4ccccc4c23)cc1,8.9µM*,?,15µM*,?,-2,0%
Cc1cccc(C)c1Nc1nnc(SC/C(O)=C(\C#N)c2nc3ccccc3[nH]2)s1,?,?,?,15%,32,5%
O=C(Nc1nnc2n1CCS2)c1ccc(Br)o1,3.5µM*,-15%,5%,7.1µM*,-18,1%
CCc1ccc(NC(=O)Nc2ccsc2C(=O)OC)cc1,8.9µM*,-1%,8%,?,-9,?
COc1cc2c(cc1OC)C(C)N(C(=O)c1c(-c3ccccc3)noc1C)CC2 (centres undefined),4%,?,12µM*,0%,-11,?
C=C1c2ccccc2O[C@H](C(=O)OCC)[C@@H]1C1CCCCC1 (tested in a mixture with another compound),8%,·,·,0%,·,·
Cn1c(=S)[nH]c2c(c1=O)C(C)(C)Cc1ccccc1-2,-3%,-9%,-6%,?,-14,?
O=C(NC1=NCCS1)c1cc(Cl)ccc1Cl,·,-33%,0%,·,-4,0%
SMILES,RORg inh,SW480 rerep,MCF10A rereplic,Gal4-VP16 FLuc,Giardia kill,BCR signal inh
CC1=C(c2ccccc2)C(O)(c2ccccc2)C(C)C1=O (centres undefined),·,?,21µM*,·,0,·
CC(=O)c1ccc2c(c1)CC1(C2)Cc2cc3c(cc2C1)C(=O)CC3 (centres undefined),·,7.3µM*,4.1µM*,·,4,·
Cc1ccc(-n2c(=S)[nH]c3c(oc4ccccc43)c2=O)cc1,90%,23%,-4%,-5%,6,?
Cc1cc(-c2nnc(SCC(=O)Nc3nccs3)o2)no1,16µM*,-7%,-1%,?,-15,?
CCOC(=O)c1cc2c(=O)n3ccccc3nc2n(C(C)C)c1=NC(=O)c1c(-c2c(F)cccc2Cl)noc1C,2%,18µM*,?,-8%,0,-3%
COc1ccc(NC2=C(NCCO)C(=O)c3ccccc3C2=O)cc1,-7%,18µM*,?,3%,-19,0%
O=C1C2C3C=CC(CNS(=O)(=O)c4ccccc4[N+](=O)[O-])(O3)C2C(=O)N1c1ccccc1 (centres undefined),?,?,21µM*,11µM*,-19,0%
COc1ccc(CNC(=O)C(C)Sc2ccc(S(=O)(=O)N3CCOCC3)cn2)cc1 (centres undefined),·,-1%,-1%,·,11,-1%
CCOC(=O)C1=C(C)C(c2cccc(Oc3ccccc3)c2)NC(=S)N1 (centres undefined),7.1µM*,6%,?,18µM*,33,?
c1ccc(Nc2ncnc3sccc23)cc1,-28%,-25%,?,-11%,-6,-20%
COc1ccc(NC(=S)NCc2ccc3c(c2)cc(C)n3C)cc1,4.5µM*,17%,2%,11µM*,5,?
Nc1ccccc1N=c1ssnc1Cl,-40%,?,6%,-20%,3,?
ClCc1nc2ccccc2c2ccccc12,-60%,18µM*,?,?,14,?
COc1ccc(C(=O)c2c(C(F)(F)F)oc3c2C(=O)c2ccccc2C3=O)cc1OC,39%,0.73µM*,?,?,15,?
S=C1NC2(CCCC2)N=C1c1ccccc1,5µM*,-14%,-2%,-3%[10 µM],19,15%
Cc1ccc(-n2nc(C)cc2N)c(C)c1,14%,-103%,-5%,1%,-21,?
